According to PubChem BioAssay AID588773 (The Scripps Research Institute Molecular Screening Center, 2011):
Activity calls are given as the source filed them.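 The calls were made as follows: active = inhibition of plasma PAF acetylhydrolase at a set limit or more at 0.1 µM, with tenfold selectivity over all off-targets; inactive = inhibition below the limit or weaker selectivity.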

Experiment: pPAFAH inhibition and serine hydrolase selectivity, late-stage follow-up, selectivity assay for pPAFAH inhibitor project, biochemical, gel-based, FP-Rh fluorescence, mouse, HTS hit compounds (AID 588773)
Details: gel-based competitive ABPP, proteome, MW 32 kDa protein, at 10 µM

outcome, inactive:
O=C(Oc1nsnc1N1CCOCC1)N1CCOCC1
O=C(/C=C/c1cccs1)c1cc(Br)ccc1OC(=O)N1CCOCC1
O=C(Oc1ccc(-c2ccccc2)cc1)N1CCOCC1
O=C(Oc1ccc(Oc2ccccc2)cc1)N1CCC(O)CC1
O=C(CCCSc1ccc(Cl)cc1)Nc1cc(S(=O)(=O)N2CCOCC2)ccc1O
CCCCOC(=O)c1ccc(OC(=O)N2CCOCC2)cc1
O=C(Oc1ccc(-c2ccccc2)cc1)N1CCCCC1
